{
  "source": "PubChem BioAssay",
  "note": "Several values for one entry are separate records, joined by “and”; a condition that tells them apart may be missing. Identical values can stand only once. Activity calls are given as the source filed them. No rule for the calls is given here.",
  "data": [
    {"assay": "Brca1-Bard1 BiLC signal decrease – luminescence, single concentration, counter-screen for Mdm2/MdmX interaction inhibitor project, confirmation (AID 504668)", "details": "Brca1/Bard1 bimolecular luciferase complementation counterscreen, at 8 µM, stronger effect = higher value", "values": [
      {"smiles": "Cc1nn2c(NCc3ccccn3)cc(C(C)C)nc2c1-c1ccccc1", "inhibition": "28.7% (active)"},
      {"smiles": "Cc1ccc(C(c2cc(Cl)c3cccnc3c2O)N2CCN(C)CC2)cc1", "note": "(stereo not given)", "inhibition": "32.5% (active)"},
      {"smiles": "Cc1cc(C)c2nc(N3CCC(C(=O)NCCCN4CC(C)CC(C)C4)CC3)sc2c1", "note": "(stereo not given)", "inhibition": "32.3% (active)"},
      {"smiles": "Cc1cc(C(=O)Nc2ccc(Cl)cc2)c(C)n1-c1ccccc1", "inhibition": "30.6% (active)"},
      {"smiles": "O=C(/C(N=Nc1cccc([N+](=O)[O-])c1)=C(/O)c1ccc(Br)cc1)C(F)(F)F", "inhibition": "24.9% (active)"},
      {"smiles": "COc1ccc(C(=O)C(CN2CCOCC2)c2ccccc2)cc1", "note": "(stereo not given)", "inhibition": "27.4% (active)"},
      {"smiles": "COc1ccc(N2C(=O)N3[C@H](c4cccc(C)c4)[C@@H]4C(=O)N(Cc5ccccc5)C(=O)[C@@H]4[C@]3(Cc3ccccc3)C2=O)cc1", "inhibition": "35.6% (active)"},
      {"smiles": "Brc1cc(Br)c2ncnc(N3CCCCC3)c2c1", "inhibition": "27.7% (active)"},
      {"smiles": "C(=N\\Nc1nc2ccccc2[nH]1)/c1cccc2nccnc12", "inhibition": "31.8% (active)"},
      {"smiles": "CC1=[N+](C)c2ccc3ccccc3c2C1(C)C", "inhibition": "28.2% (active)"},
      {"smiles": "CC(C)(C)C(=O)NC(=S)NNC(=O)c1ccc(-c2ccccc2)cc1", "inhibition": "28.9% (active)"},
      {"smiles": "CCOc1cc(/C=N/NC(=O)Cc2ccc(C(F)(F)F)cc2[N+](=O)[O-])c(Br)cc1OC", "inhibition": "30.8% (active)"},
      {"smiles": "O=c1c2ccccc2nc(COc2ccccc2)n1/N=C/c1ccc(O)cc1O", "inhibition": "31% (active)"},
      {"smiles": "COc1ccc(Cc2nnc(N/N=C/c3ccc(O)cc3)[nH]c2=O)cc1OC", "inhibition": "24.8% (active)"},
      {"smiles": "CCCC(=O)NC(c1ccc(OC)c(OC)c1)c1cc(Cl)c2cccnc2c1O", "note": "(stereo not given)", "inhibition": "27.9% (active)"},
      {"smiles": "C1CCC(C(CC2CCCCN2)C2CCCCC2)CC1", "note": "(stereo not given)", "inhibition": "35.2% (active) and 23.8% (active)"},
      {"smiles": "Brc1ccc2ncnc(Nc3ccc(N4CCOCC4)cc3)c2c1", "inhibition": "25.5% (active)"},
      {"smiles": "O=C(N/N=C/c1c(O)ccc2ccccc12)c1cccnc1", "inhibition": "29.9% (active)"},
      {"smiles": "CC(C)(C)c1cc(NC(=O)CCl)n(-c2ccccc2)n1", "inhibition": "24.1% (active)"},
      {"smiles": "Oc1ccc(CN2CCc3ccccc3C2)c2cccnc12", "inhibition": "24.4% (active)"},
      {"smiles": "CCOc1ccc(/C=C/C(O)=C2/C(=O)NC3(C)CC2c2ccccc2O3)cc1OC", "note": "(stereo not given)", "inhibition": "23.4% (active)"},
      {"smiles": "COc1ccc(C(=O)C/C(=C\\C(=O)c2ccc(C)cc2)c2ccccc2)cc1", "inhibition": "24.3% (active)"},
      {"smiles": "CCCOc1ccc(C(=O)C(CN2CCOCC2)c2ccccc2)cc1", "note": "(stereo not given)", "inhibition": "25.6% (active)"},
      {"smiles": "COc1ccc(C2=Nn3c(nnc3-c3ccccc3F)SC2)cc1OC1CCOC1", "note": "(stereo not given)", "inhibition": "33.4% (active)"},
      {"smiles": "CN(Cc1ccccc1)C(=O)c1ccc(NC(=O)C2CCN(C(=O)OC(C)(C)C)CC2)cc1", "inhibition": "31.6% (active)"},
      {"smiles": "Cc1cc(C(=O)NC2CCCc3c2cnn3-c2cccc(C)c2C)no1", "note": "(stereo not given)", "inhibition": "23.6% (active)"},
      {"smiles": "O=C(Nc1ccc(N2CCCCC2)cc1)c1ccccn1", "inhibition": "27.9% (active)"},
      {"smiles": "Cc1ccc(O)c(/C=N/NC(=O)Cc2ccc(Cl)cc2)c1", "inhibition": "33.6% (active)"},
      {"smiles": "Cc1sc2ncnc(N3CCC(C(=O)N(C)CC(=O)Nc4ccc(Cl)c(C(F)(F)F)c4)CC3)c2c1C", "inhibition": "29% (active)"},
      {"smiles": "CCCCC(=O)NC(c1cccs1)c1cc(Cl)c2cccnc2c1O", "note": "(stereo not given)", "inhibition": "28.5% (active)"},
      {"smiles": "C=C1CCC2[C@](C)(CO)[C@H](O)CC[C@@]2(C)[C@@H]1C/C=C1\\C(=O)OC[C@H]1O", "note": "(stereo not given in full)", "inhibition": "27.2% (active)"},
      {"smiles": "CCS(=O)(=O)c1ccc(N=Nc2ccc(O)c3ncccc23)c(OC)c1", "inhibition": "31.8% (active)"},
      {"smiles": "CC[N+]1=C(C)C(C)(C)c2cc(C)ccc21", "inhibition": "28.2% (active)"},
      {"smiles": "C=C(C(=O)c1ccccc1)C(C)CC(=O)c1ccccc1", "note": "(stereo not given)", "inhibition": "32.4% (active)"},
      {"smiles": "CCc1ccccc1OCC(=O)Nc1nc(-c2cccnc2)cs1", "inhibition": "35.6% (active)"},
      {"smiles": "COc1ccc(N/N=C/c2c(C(=O)O)ccc3ccccc23)cc1", "inhibition": "24.1% (active)"},
      {"smiles": "Cn1c(/C=C/c2ccc(Br)cc2)c([N+](=O)[O-])c(=O)n(C)c1=O", "inhibition": "23.9% (active)"},
      {"smiles": "O=C(Nc1ccncc1NC(=O)c1cccc([N+](=O)[O-])c1)c1cccc([N+](=O)[O-])c1", "inhibition": "31% (active)"},
      {"smiles": "O=C(N/N=C/c1cc(Br)cc(Br)c1O)c1cccc(S(=O)(=O)N2CCOCC2)c1", "inhibition": "29.6% (active)"},
      {"smiles": "Cc1ccc(C(C)C)cc1OCC(=O)Nc1nnc(C2CC2)s1", "inhibition": "33.4% (active)"}
    ]}
  ]
}
